Measured values: PubChem BioAssay (NCI)
Several values for one entry are separate records, joined by “and”; a condition that tells them apart may be missing. Equal entries are not always repeated. Compounds without any hit were thinned out: in the full panel of roughly 79,000, 15% have a hit. No stated cut-off is given here; in the data, active means growth inhibition above about 70%; inactive means the rest.

What was measured:
[1] = NCI Yeast Anticancer Drug Screen. Data for the rad50 strain (AID 155);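 further: 0% = growth of vehicle-only cultures of the same strain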; settings: S. cerevisiae rad50 strain growth inhibition, hits give high values; at 50.0 µM unless noted
Outline: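 Growth of the mutant yeast was measured after compound exposure and referenced to vehicle-treated cultures.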

[2] = NCI Yeast Anticancer Drug Screen. Data for the mec2-1 strain (AID 157); settings: S. cerevisiae mec2-1 strain, hits give high values; at 50.0 µM unless noted
Outline: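 Cells of the genetically defined mec2-1 yeast strain are incubated with test compound. Inhibition of growth is calculated against vehicle-treated controls.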

[3] = NCI Yeast Anticancer Drug Screen. Data for the sgs1 mgt1 strain (AID 161);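 further: 0% = growth of cultures given vehicle only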; settings: S. cerevisiae sgs1 mgt1 strain, hits give high values; at 50.0 µM unless noted
Outline: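 Test agents were incubated with a DNA-repair-mutant yeast strain. Growth was then read and compared against vehicle-treated controls.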

[4] = NCI Yeast Anticancer Drug Screen. Data for the cln2 rad14 strain (AID 165);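 further: 0% = growth equal to vehicle treated cultures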; settings: S. cerevisiae cln2 rad14 strain, hits give high values; at 50.0 µM unless noted
Outline: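 The screen exposed genetically defined yeast (cln2 rad14) to test compounds and scored growth inhibition relative to vehicle-treated controls.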

[5] = NCI Yeast Anticancer Drug Screen. Data for the bub3 strain (AID 167); settings: S. cerevisiae bub3 mutant strain, hits give high values; at 50.0 µM unless noted
Outline: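 Whole-cell yeast assay. The mutant strain was incubated with compounds, and growth inhibition was determined by comparison with vehicle-treated cells.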

[6] = NCI Yeast Anticancer Drug Screen. Data for the mlh1 rad18 strain (AID 175); settings: S. cerevisiae mlh1 rad18 strain growth inhibition, hits give high values; at 50.0 µM unless noted
Outline: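 Compound-treated yeast growth, normalised to vehicle controls. Strain bears defined DNA repair mutations.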

Measured: growth inhibition

CC(=O)C(C(C)=O)=C1CCCC(O)O1 (stereo not given)
inactive: [1] 20.4% | [2] -0.7% | [3] 4.55% | [4] 5.7% | [5] 2.65% | [6] 13.1%

Cc1cc(-c2cc(C)c(O)c(C)c2)cc(C)c1O
inactive: [1] 17.1% and -1.5% | [2] 16.6% and 0.8% | [3] 39.1% and -7.05% | [4] 14.9% and -4.3% | [5] 4.7% and -35.7% | [6] 23.2% and 3.3%

Cc1ccccc1-c1nc2c(N)nc(N)nc2nc1N
inactive: [1] -4.2% | [2] -12.8% | [3] -23.6% | [4] -18.9% | [5] -36.9% | [6] -62%

O=C(Cc1ccccc1)NC/C=N/O
inactive: [1] 26.5% | [2] -20% | [3] 10.2% | [4] -2% | [5] -43.1% | [6] -4.75%

N#Cc1[nH]c(=O)n(-c2ccc([N+](=O)[O-])cc2)c1N
inactive: [1] -29.4% | [2] -59.8% | [3] -25.1% | [4] -1.7% | [5] -12.1% | [6] -39.9%
